The record followed here is PubChem BioAssay (NCI).

Compounds without any hit were thinned out: in the full panel of roughly 83,000, 20% have a hit.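 Treatment: one concentration, 48 hours, 96-well format. Scoring: percent growth, with anything below 10 considered active.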 Calls of active or inactive are those of the source.

The subject of this assay is MDA-MB-468 breast. The assay can be described thus: NCI-60 one-dose screen, 48 h (100 = growth as untreated, 0 = no growth, -100 = all killed). The settings on record: 10 µM unless noted.
For the compound `COc1ccc2c(c1)c(-c1nc(-c3cn(C)c4ncccc34)cs1)cn2CCCCN1CCOCC1`, the growth was 35% (inactive).
Next, `O=[N+]([O-])CC(c1ccccc1Cl)c1c(-c2ccccc2)[nH]c2ccccc12` (centres undefined): 7.39% (active).
To `CCCCCN(CCCCC)CC(O)c1ccc(C)c(Cl)c1` (centres undefined) belongs 99.9% (inactive); to `COc1ccc(N(CC(=O)NCCC[Te]c2ccccc2)C(=O)CCSC2=C(C)C(=O)c3ccccc3C2=O)cc1`, -58.1% (active).
To `COc1ccc(O)c2c(=O)c3c(OC)cc4c(c3oc12)[C@@H]1C=CO[C@@H]1O4` belongs -63.2% (active); to `CC(C)=CC1C(C(=O)OCc2cccc(Oc3ccccc3)c2)C1(C)C` (centres undefined), 100% (inactive).
On to `Cc1cc(NC(=O)/C=C/c2ccc([N+](=O)[O-])cc2)ccc1S(=O)(=O)F`, for which the growth is 114% (inactive).
To `Cc1ccc(NC(=O)CBr)cc1` belongs 98.5% (inactive); to `O=C(O)c1ccc([S-])cc1.[Au+].c1ccc(CN2[CH-]N(Cc3ccccc3)C(c3ccccc3)=C2c2ccccc2)cc1`, -63.2% (active); to `C[C@]12CC[C@H]3[C@@H](CC[C@]4(O)C[C@@H](O[C@@H]5O[C@H](CO)[C@@H](O[C@@H]6OC[C@@H](O)[C@H](O)[C@H]6O)[C@H](O)[C@H]5O)CC[C@]34C=O)[C@@]1(O)CC[C@@H]2C1=CC(=O)OC1`, 38.7% (inactive).
To `CNC(=O)Oc1ccc(Cl)cc1SSc1cc(Cl)ccc1OC(=O)NC` belongs 85.2% (inactive); to `C#CC1(O)CCC2(C)C(CCC3C4CCC(=O)C4(C)CCC32)C1` (centres undefined), 86.3% (inactive).
Turning to `CC(C)c1cc([N+](=O)[O-])cc([N+](=O)[O-])c1O`, the growth is 96.7% (inactive).
`O=S(=O)(F)c1cccc(Cl)c1C[P+](c1ccccc1)(c1ccccc1)c1ccccc1`: the growth was 46.9% (inactive).
Next, `CCN1CC2(CN(CC)C1=S)C(=O)NC(=O)NC2=O`: 116% (inactive); `COc1ccc(/C=C\c2cc(OC)c(OC)c(OC)c2)cc1NC(=O)/C=C/c1ccc(OC)c(OC)c1`: 1.52% (active); `CC[C@H](C)[C@H](NC(=O)NC(C)(C)C)C(=O)N(C)[C@H](C[C@@H](OC(C)=O)c1nc(C(=O)N[C@@H](Cc2ccccc2)C[C@H](C)C(=O)OC)cs1)C(C)C`: 15.4% (inactive).
Next, `Cn1cccc1C1CC(=O)N(CCC[Se]C#N)C1=O` (centres undefined): 13.6% (inactive); `ClCCN(CCCl)c1ccc(-n2cnc3c(Cl)ncnc32)cc1`: -43.5% (active); `O=C(O)CNC(=O)C(Cl)(Cl)Cl`: 98.8% (inactive).
In the case of `CC1=C[C@H]2O[C@@H]3C[C@H]4OC(=O)/C=C\C=C\[C@H]([C@@H](C)O)OCC/C(C)=C/C(=O)OC[C@@]2(CC1)[C@]4(C)[C@]31CO1`, the growth is -63.8% (active).
Turning to `CN1CCCCC1C(C)(O)c1ccccc1` (centres undefined), the growth is 102% (inactive).
With `CCOC(=O)[C@@H](C)C[C@H](Cc1ccccc1)NC(=O)c1csc([C@@H](C[C@H](C(C)C)N(C)C(=O)[C@H](CCC(C)C)NC(=O)[C@H]2CCCCN2C)OC(C)=O)n1`, the growth was 5.73% (active).
In the case of `O=[N+]([O-])c1cc(Br)c(O)c(Br)c1`, the growth was 99.4% (inactive).
To `O=[N+]([O-])c1ccc(N(CCO)CCO)c2c1no[n+]2[O-]` belongs 2.96% (active); to `CC1=C(SCCC(=O)OCC(=O)NCCC[Te]c2ccccc2)C(=O)c2ccccc2C1=O`, 9.39% (active).
In the case of `CC(=O)O[C@H]1C[C@H](O[C@H]2[C@@H](O)C[C@H](O[C@H]3[C@@H](O)C[C@H](O[C@H]4CC[C@@]5(C)C(CCC6C5C[C@@H](O)[C@]5(C)[C@@H](C7=CC(=O)OC7)CC[C@]65O)C4)O[C@@H]3C)O[C@@H]2C)O[C@H](C)[C@H]1O[C@@H]1O[C@H](CO)[C@@H](O)[C@H](O)[C@H]1O` (some centres undefined), the growth was -56.2% (active).
With `COc1ccc(-c2ccc(OC)c(OC)c2OC)cc1`, the growth was -20.7% (active).
As for `N#CCN(CC#N)[N+](=O)[O-]`, the growth is 112% (inactive).
Next, `CCCCCCCCOC(=O)CCN1CC1`: 100% (inactive).
To `C[C@]12CC[C@@H]3c4ccc(Oc5nc(N6CC6)nc(N6CC6)n5)cc4CC[C@H]3[C@@H]1CCC2=O` belongs 30.4% (inactive).
Next, `COc1ccc(/C=C\c2cc(OC)c(OC)c(OC)c2)cc1NC(=O)/C=C/c1cc(OC)c(OC)c(OC)c1`: 16.5% (inactive); `CO/N=C1\CC[C@]2(C)[C@H]3CC[C@]4(C)C(=O)CC[C@H]4[C@@H]3C[C@@H]3SC(N)=N[C@@]32C1`: 88.8% (inactive); `CSc1ccccc1NP1(=O)OCC(C)([N+](=O)[O-])CO1` (centres undefined): 105% (inactive).
`C=CCCCCCCCCC(=O)[O-].C=CCCCCCCCCC(=O)[O-].[Zn+2]`: the growth was 115% (inactive).
For the compound `O=NN1CCCc2cccc(O)c21`, the growth was 67.7% (inactive).
To `Brc1ccc2c(c1)c(-c1nc(-c3c[nH]c4ncccc34)cs1)cn2CCN1CCCCC1` belongs 79.2% (inactive); to `CCCCCCCCCCCCNC(c1ccccc1)C(O)c1ccccc1` (centres undefined), 48.5% (inactive); to `C[C@]12CCc3sc(Nc4ccc(OC(F)(F)F)cc4)nc3C1=CC[C@@H]1[C@@H]2CC[C@]2(C)C(=O)CC[C@@H]12`, 69.1% (inactive).
